Assay results as given in PubChem BioAssay AID1851 (National Center for Advancing Translational Sciences (NCATS), 2009).
The campaign covered roughly 16,000 compounds. About 5,800 (36%) were called active. Another 23% or so got no clear call; they are omitted. The list shows a part of the results. Unmarked numbers belong to inactive results. Calls come from the whole dose curve; as a rule, active = well fitted curve in the direction sought with a large enough effect; inconclusive = small, poorly fitted or top-dose-only effect, or effect the other way; inactive = no such curve, though single readings can be large or run the other way.

Target: Cytochrome P450 2C19 (Homo sapiens) (UniProt P33261)
Sequence (P33261 whole entry, looked up): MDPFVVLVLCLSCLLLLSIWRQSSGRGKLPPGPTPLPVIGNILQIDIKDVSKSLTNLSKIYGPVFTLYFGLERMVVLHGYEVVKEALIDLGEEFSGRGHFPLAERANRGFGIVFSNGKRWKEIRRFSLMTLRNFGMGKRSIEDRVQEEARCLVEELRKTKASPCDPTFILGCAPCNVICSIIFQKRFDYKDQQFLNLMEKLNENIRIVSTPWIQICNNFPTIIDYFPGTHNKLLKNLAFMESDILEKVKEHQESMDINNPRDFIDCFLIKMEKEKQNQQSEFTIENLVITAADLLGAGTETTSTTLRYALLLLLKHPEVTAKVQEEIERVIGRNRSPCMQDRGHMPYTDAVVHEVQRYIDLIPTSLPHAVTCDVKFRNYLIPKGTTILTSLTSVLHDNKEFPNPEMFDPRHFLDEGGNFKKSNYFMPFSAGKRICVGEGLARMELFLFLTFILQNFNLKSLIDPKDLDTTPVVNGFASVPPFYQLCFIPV
Experiment: Cytochrome panel assay with activity outcomes
Details: recombinant CYP, pro-luciferin dealkylation, luminescence, p450-cyp2c19; series mostly up to 57.1 µM; activity, negative = inhibition: at the top concentration
% is set by controls: 0 for no effect and ±100 for the full control effect.

**Q.** With `COC(=O)c1cnn(C(=O)c2cc(OC)ccc2Br)c1N` as the molecule, how does the AC50 read?
**A.** 20 µM (active)

**Q.** How did the “activity, negative = inhibition” value turn out when `CN1CCN(c2nc(-c3cccc(C#N)c3)nc3ccccc23)CC1` was run?
**A.** -12.9%

**Q.** With `Cc1noc(C)c1-c1ccc2ncnc(NCc3cccnc3)c2c1` as the molecule, how does the AC50 read?
**A.** 0.02 µM (active)

**Q.** With `COC(=O)c1ccc(CCc2cc(O)ccc2O)cc1` as the molecule, how does the AC50 read?
**A.** 3.16 µM (active)

**Q.** For `CC1=NN(c2ccccc2)C(=O)C1`, which “activity, negative = inhibition” value is on record?
**A.** 8.71%

**Q.** How did the “activity, negative = inhibition” value turn out when `Cc1cccc(-c2n[nH]c([N+](=O)[O-])n2)c1` was run?
**A.** -14.2%

**Q.** For `NC(N)=N/N=C\c1ccc(C2CCNCC2)cc1`, which activity, negative = inhibition is on record?
**A.** 23.7% [at 11.4 µM]

**Q.** How did the “activity, negative = inhibition” value turn out when `CCC/C=C(\CCC)C(NC(=O)Oc1ccc(F)cc1)c1ccc(C(=O)OC)cc1` (configuration not stated) was run?
**A.** -17.8%

**Q.** Which AC50 does the source give for `COC(=O)[C@H](Cc1ccccc1)NC(=O)[C@@H](C)CO` here?
**A.** 1.26 µM (active)

**Q.** `Cc1cccc(CNc2nc(-c3ccc4c(c3)OCO4)nc3ccccc23)c1` was tested. Which AC50 did it give?
**A.** 3.16 µM (active)

**Q.** With `Cc1ccc(S(=O)(=O)CCCS(=O)(=O)c2ccc(C)cc2)cc1` as the molecule, how does the AC50 read?
**A.** 10 µM (active)

**Q.** How did the AC50 turn out when `FC(F)Sc1ccc(N=C2NN=C(c3ccc4c(c3)OCCO4)CS2)cc1` was run?
**A.** 2.24 µM (active)

**Q.** How did the AC50 turn out when `O=C(NNc1nc2ccccc2s1)c1ccccc1F` was run?
**A.** 11.2 µM (active)

**Q.** How did the “activity, negative = inhibition” value turn out when `Cc1ccc(S(=O)(=O)NC(=O)c2cccn2C)cc1` was run?
**A.** 7.77%

**Q.** Which AC50 does the source give for `Cc1ccccc1-c1nccc(NCc2cccs2)n1` here?
**A.** 3.98 µM (active)

**Q.** How did the “activity, negative = inhibition” value turn out when `CC(=O)Nc1ccc(S(=O)(=O)NC(CC(=O)NCCCN2CCOCC2)C(C)C)cc1` (configuration not stated) was run?
**A.** -6.43%

**Q.** How did the AC50 turn out when `COC(=O)C1C(=O)C2=C(CC1C)NC(=O)CC2c1cccc(C)c1` (configuration not stated) was run?
**A.** 11.2 µM (active)

**Q.** `COc1cc(-c2ccc(N=Nc3ccc4c(S(=O)(=O)O)cc(S(=O)(=O)O)c(N)c4c3O)c(OC)c2)ccc1N=Nc1ccc2c(S(=O)(=O)O)cc(S(=O)(=O)O)c(N)c2c1O` was tested. Which AC50 did it give?
**A.** 3.98 µM (active)

**Q.** With `CC(C)CN(CC#N)CC(C)C` as the molecule, how does the activity, negative = inhibition read?
**A.** 2.34% [at 11.4 µM]

**Q.** For `CC(C)(C[C@@]1(C)NC(=O)NC1=O)OCc1ccccc1`, which activity, negative = inhibition is on record?
**A.** 18.1% [at 11.4 µM]

**Q.** `Cn1c(=O)n(C)c2cc(S(=O)(=O)O)ccc21` was tested. Which “activity, negative = inhibition” value did it give?
**A.** -14.7%

**Q.** Which AC50 does the source give for `O=C(Nc1ccc(N2CCCCC2)cc1)c1cncc(Br)c1` here?
**A.** 17.8 µM (active)

**Q.** `O=C(O)CS(=O)c1ccc2c3c(cccc13)C(=O)c1ccccc1-2` (configuration not stated) was tested. Which activity, negative = inhibition did it give?
**A.** -37% [at 11.4 µM]

**Q.** Which AC50 does the source give for `Fc1ccc(-c2cnc(-c3cccs3)o2)cc1` here?
**A.** 6.31 µM (active)

**Q.** With `CC(C)(C)C(=O)NC(=S)NCCc1ccccc1` as the molecule, how does the AC50 read?
**A.** 2.51 µM (active)

**Q.** `CN(C)S(=O)(=O)c1ccc(C(=O)Nc2ccc(CN3CCCC3)cc2)cc1` was tested. Which “activity, negative = inhibition” value did it give?
**A.** -17.7%

**Q.** With `CC(=O)OC[C@@H]1O[C@@H](O/N=C2/C[C@@H](O)[C@@H](O)[C@@H]3[C@H]4C(=O)N(c5ccc(F)cc5F)C(=O)[C@@H]4CC[C@H]23)[C@H](OC(C)=O)[C@H](OC(C)=O)[C@@H]1OC(C)=O` as the molecule, how does the “activity, negative = inhibition” value read?
**A.** -9.07% [at 11.4 µM]
